This is an account of results in PubChem BioAssay (NCATS).

Structures are written as SMILES. “And” between values parts separate entries of the source, which are not always exact repeats. Identical values can stand only once. Inconclusive results are not listed. The source made the active and inactive calls. Unless noted, calls come from the whole dose curve; as a rule, active = well fitted curve in the direction sought with a large enough effect; inconclusive = small, poorly fitted or top-dose-only effect, or another doubt; inactive = no such curve, though single readings can be large; an effect the other way counts as inactive or inconclusive.

A short description of experiment [1]: Cell Viability - H-4-II-E (AID 543).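 Note: cells exposed to compound for 40 hours; % is set by controls: 0 for no effect and ±100 for the full control effect; nearly all actives have a fitted effect of over 35% in size.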 The method, boiled down: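 Rat hepatoma H-4-II-E cells, 1500 per well, treated 40 h at 37 °C in complete medium. Cellular ATP read by CellTiter-Glo luminescence; AC50 from Hill fits of concentration-response.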
A short description of experiment [2]: Cell Viability - SH-SY5Y (AID 544).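 Note: cells exposed to compound for 40 hours; nearly all actives have a fitted effect of over 55% in size.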 Particulars: SH-SY5Y neuroblastoma cell viability; viability change, negative = cytotoxic: at 92.2 µM (top of the series). A digest of the protocol: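 SH-SY5Y human neuroblastoma cells (1500/well) incubated 5 h, then compound-treated 40 h at 37 °C in complete medium. Viability read as intracellular ATP by CellTiter-Glo luminescence after 20 min; AC50 from Hill-equation fits of qHTS concentration-response.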

The nature of experiment [3]: Cellular Toxicity (caspase-3) Jurkat (AID 655).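 Note: cells exposed to compound for 16 h at 37 °C before reading.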 Particulars: Jurkat caspase-3 activation, luminescence; caspase-3 activation: at 92.2 µM (top of the series), DMSO = 0%, tamoxifen = 100%. A digest of the protocol:
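Luminescent caspase-3/7 readout (aminoluciferin substrate cleavage) in human T-cell leukemia Jurkat cells after 16 hr compound exposure. Concentration-response normalized to DMSO and 100 uM tamoxifen; AC50 by standard Hill equation.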

Experiment [4] in a line: Cell Viability - LYMP2-001 (AID 921).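 Note: 0% = DMSO only and full inhibition = tetraoctylammonium bromide control wells; nearly all actives have a fitted effect of over 70% in size.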 A digest of the protocol: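 CellTiter-Glo luminescence (intracellular ATP) after 24 hr compound exposure at 37 C, 2500 lymphoblastoid cells/well in complete medium. AC50 fitted with standard Hill equation; tetraoctylammonium bromide positive control.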
The nature of experiment [5]: MultiTox-Fluor Cytotoxicity Assay - LYMP1-003 - Live Cells (AID 962).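 Note: cells exposed to compound for 16 hours at 37 °C; 0% = DMSO only and full loss = 92 µM tetraoctylammonium bromide; cytotoxic hits lower the live-cell protease signal.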 The method, boiled down: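 LYMP1-003 lymphoblastoid cells, 2500/well in complete medium, treated 16 h at 37 C; live-cell protease cleavage of GF-AFC read by fluorescence (Ex/Em 405/510) after 60 min reagent; AC50 from Hill fits of concentration-response.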
The nature of experiment [6]: Cell Viability - LYMP2-004 (AID 966).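 Note: plate controls were DMSO only for no effect and tetraoctylammonium bromide control for full effect; nearly all actives have a fitted effect of over 65% in size.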 A digest of the protocol:
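Lymphoblastoid LYMP2-004 cells, 2500 per well, were preincubated for 5 hr and then treated with compound for 24 h at 37 C in complete medium. Viability was read as cellular ATP by CellTiter-Glo luminescence, and AC50 values were taken from Hill fits to concentration-response data.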

Experiment [7] in a line: Cell Viability - LYMP2-015 (AID 971).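 Note: 0% = DMSO only and full effect = 92 µM tetraoctylammonium bromide; nearly all actives have a fitted effect of over 55% in size.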 The method, boiled down:
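LYMP2-015 human lymphoblastoid cells (2500/well) in complete medium, compound-treated 24 h at 37 C; viability read as cellular ATP by CellTiter-Glo luminescence after 30 min at room temperature. AC50 from Hill-equation fits of qHTS concentration-response data.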

Experiment [8] in a line: Cell Viability - LYMP2-019 (AID 973).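 Note: 0% = DMSO alone and full effect = 92 µM tetraoctylammonium bromide; nearly all actives have a fitted effect of over 55% in size.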 A digest of the protocol: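 Human lymphoblastoid LYMP2-019 cells (2500/well) preincubated 5 h at 37 C, then treated 24 h at 37 C in complete medium. Viability by CellTiter-Glo ATP luminescence after 30 min at room temperature; AC50 from Hill fits.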
Experiment [9] in a line: Cell Viability - LYMP2-021 (AID 974).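 Note: compound exposure lasts 24 hours at 37 °C; % is set by controls: 0 for no effect and ±100 for the full control effect; nearly all actives have a fitted effect of over 55% in size.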 A digest of the protocol: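 Human lymphoblastoid LYMP2-021 cells, 2500/well in complete medium, treated 24 hours at 37 C. Intracellular ATP by CellTiter-Glo luminescence (30 min, RT); AC50 from Hill fits of concentration-response.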
Experiment [10] can be described thus: Cell Viability - LYMP2-025 (AID 976).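 Note: plate controls were DMSO only for no effect and tetraoctylammonium bromide control for full effect.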 A digest of the protocol:
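Human lymphoblastoid LYMP2-025 cells, 2500/well, exposed 24 h at 37 C in complete medium in 1536-well qHTS. Viability as cellular ATP by CellTiter-Glo luminescence; AC50 from Hill fits of concentration-response data.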

Experiment [11] can be described thus: Cell Viability - LYMP2-006 (AID 978). Note: % is set by controls: 0 for no effect and ±100 for the full control effect; nearly all actives have a fitted effect of over 60% in size. The method, boiled down:
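qHTS, 1536-well; 2500 cells/well, 5 hr 37 C; cpd 24 hr 37 C; CellTiter-Glo 30 min RT; luminescence. Tetraoctylammonium bromide pos. ctrl. AC50 via Hill eqn.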

Experiment [12] is described as follows: Cell Viability - LYMP2-007 (AID 979).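 Note: cells exposed to compound for 24 h before reading; 0% = DMSO only and the negative end = 92 µM tetraoctylammonium bromide; nearly all actives have a fitted effect of over 60% in size.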 A digest of the protocol: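 Human lymphoblastoid LYMP2-007 cells (2500/well) preincubated 5 h at 37 C, then treated 24 h at 37 C in complete medium. Viability by CellTiter-Glo ATP luminescence after 30 min at room temperature; AC50 from Hill fits.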
A short description of experiment [13]: Cell Viability - LYMP2-014 (AID 983).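 Note: plate controls were DMSO only for no effect and 92 µM tetraoctylammonium bromide for full effect; nearly all actives have a fitted effect of over 50% in size.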 The method, boiled down: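 LYMP2-014 human lymphoblastoid cells, 2500/well, treated 24 h at 37 C in complete medium; viability by CellTiter-Glo ATP luminescence after 30 min at room temperature. AC50 from Hill fits of qHTS concentration-response; tetraoctylammonium bromide positive control.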
The nature of experiment [14]: Cell Viability - LYMP2-018 (AID 985).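 Note: plate controls were DMSO only for no effect and tetraoctylammonium bromide at 92 µM for full effect; nearly all actives have a fitted effect of over 50% in size.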 The method, boiled down: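 Human lymphoblastoid LYMP2-018 cells, 2500/well, settled 5 hr at 37 C then exposed to compound 24 hr at 37 C; intracellular ATP measured by CellTiter-Glo luminescence. AC50 from Hill-equation concentration-response fits.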
Experiment [15] can be described thus: Cell Viability - LYMP2-020 (AID 986). A digest of the protocol:
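Human lymphoblastoid LYMP2-020 cells (2500/well) preincubated 5 h at 37 C, then treated 24 h at 37 C. Viability measured as intracellular ATP by CellTiter-Glo luminescence after 30 min at room temperature; AC50 from Hill fits.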

Experiment [16] can be described thus: Cell Viability - LYMP2-022 (AID 987). A digest of the protocol:
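LYMP2-022 lymphoblastoid cells (2500/well, complete medium) were treated with compounds for 24 hours at 37 C; intracellular ATP was then read by CellTiter-Glo luminescence after 30 min at room temperature. AC50 values were derived from Hill-equation fits.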

Experiment [17] is described as follows: Cell Viability - LYMP2-026 (AID 989). Note: % is set by controls: 0 for no effect and ±100 for the full control effect; nearly all actives have a fitted effect of over 50% in size. The method, boiled down: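 Human lymphoblastoid LYMP2-026 cells, 2500/well, exposed to compound 24 h at 37 C in complete medium. Viability as intracellular ATP by CellTiter-Glo luminescence; AC50 from Hill fits of qHTS concentration-response.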
The nature of experiment [18]: Cell Viability - LYMP1-002 - Assay at 40 hr (AID 994).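 Note: 0% = DMSO only and full inhibition = 92 µM tetraoctylammonium bromide; nearly all actives have a fitted effect of over 60% in size.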 A digest of the protocol: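 LYMP1-002 human lymphoblastoid cells (2500/well, complete medium) were treated with compounds for 40 hr at 37 C. Intracellular ATP was measured by CellTiter-Glo luminescence, and AC50 values came from Hill-equation fits of concentration-response data; tetraoctylammonium bromide was the positive control.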

Experiment [19] is described as follows: qHTS assay for small molecule agonists of retinoid X receptor alpha signaling (AID 588544). The note with it: HEK293T RXRa-UAS-bla, beta-lactamase reporter, 18 h; 530 nm emission. For orientation: In qHTS, concentration-response curves come from the screen itself.
The nature of experiment [20]: qHTS assay for small molecule antagonists of the retinoid-related orphan receptor gamma (ROR-gamma) signaling pathway - cell viability counter screen (AID 720652; active = well fitted curve in the direction sought with a large enough effect in the repeat runs; an effect the other way counts as inactive or inconclusive;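 note: CHO reporter cells with doxycycline-induced ROR-gamma expression; compound exposure lasted 16 hr before ATP read; % is set by controls: 0 for no effect and ±100 for the full control effect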). A digest of the protocol: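 CHO cells carrying TET-inducible ROR and RORE-luciferase reporter, plated 5 hr, then dosed with compound plus doxycycline. After 16 hr at 37 C, viability read as intracellular ATP by CellTiter-Glo luminescence.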

Turning to `FC(Cl)(Cl)Cl`, the Potency entry in experiment [1], in experiment [2], in [4], in [6], in [7] and in [8] was “inactive” in each case. The Potency entry in experiment [9], in experiment [10], in experiment [11], in experiment [12], in [13] and in experiment [14] was “inactive” each time. For the same molecule, the Potency result in [15], in experiment [16], in experiment [17], in [18] and in experiment [20] was “inactive” throughout. The caspase-3 activation in experiment [3] is -0.152% (inactive). In addition, the molecule was called inactive in experiment [5]. In [19], the max response was -11.5%.

Turning to `S=C1NCCN1`, the Potency result in experiment [1], in experiment [2], in experiment [4], in [6], in experiment [7] and in experiment [8] was “inactive” each time. In addition, the Potency result in [9], in experiment [10], in experiment [11], in [12], in experiment [13] and in [14] was “inactive” throughout. Also, the Potency entry in experiment [15], in [16], in experiment [17], in experiment [18] and in experiment [20] was “inactive” throughout. Besides, the caspase-3 activation in [3] was 0.9% (inactive). Also, the outcome in [5] was inactive. Also, the max response in experiment [19] was -9.74% and -4.86%.

As for `CCOC(=O)CBr`, the Potency result in experiment [1], in experiment [2], in [4], in [6], in experiment [7] and in [8] was “inactive” each time. Also, the Potency result in experiment [9], in experiment [10], in [11], in experiment [12], in experiment [13] and in experiment [14] was “inactive” throughout. The Potency result in experiment [15], in experiment [16], in experiment [17], in experiment [18] and in [20] was “inactive” throughout. In addition, the caspase-3 activation in experiment [3] is 1.06% (inactive). Also, the molecule was classed as inactive in experiment [5]. For the same molecule, in experiment [19], the max response worked out at 8.56%.

Turning to `CC(C)OC(=O)Cc1ccccc1`, the Potency entry in experiment [1], in [2], in experiment [4], in experiment [6], in experiment [7] and in experiment [8] was “inactive” in each case. Further, the Potency entry in [9], in [10], in [11], in experiment [12], in [13] and in [14] was “inactive” each time. Moreover, the Potency entry in [15], in experiment [16], in [17], in experiment [18] and in experiment [20] was “inactive” in each case. Further, the caspase-3 activation in experiment [3] was -1.43% (inactive). In addition, in experiment [5], the outcome was inactive. Also, the max response in experiment [19] amounted to 1.88%.

In the case of `Nc1cc(Cl)cc(Cl)c1`, the Potency entry in [1], in experiment [2], in [4], in experiment [6], in experiment [7] and in [8] was “inactive” throughout. Further, the Potency entry in [9], in experiment [10], in experiment [11], in experiment [12], in experiment [13] and in [14] was “inactive” in each case. For the same molecule, the Potency entry in experiment [15], in experiment [16], in experiment [17], in experiment [18] and in [20] was “inactive” throughout. The caspase-3 activation in experiment [3] was -0.381% (inactive). Also, the result in [5] was inactive. The max response in experiment [19] is -17%.

With `CCC#N`, the Potency result in [1], in experiment [2], in experiment [4], in [6], in experiment [7] and in experiment [8] was “inactive” throughout. The Potency entry in experiment [9], in experiment [10], in experiment [11], in experiment [12], in experiment [13] and in experiment [14] was “inactive” throughout. Besides, the Potency result in experiment [15], in [16], in experiment [17], in experiment [18] and in [20] was “inactive” in each case. For the same molecule, in [3], the caspase-3 activation is -0.741% (inactive). For the same molecule, in experiment [5], the molecule was classed as inactive. In experiment [19], the max response is 3.48%.

For `Nc1ccc(Cc2ccc(N)cc2)cc1`, the Potency entry in experiment [1], in [2], in experiment [6], in experiment [7], in experiment [8] and in experiment [9] was “inactive” throughout. Also, the Potency result in experiment [10], in [11], in experiment [12], in experiment [13], in experiment [14] and in experiment [17] was “inactive” in each case. Further, the Potency result in experiment [18] and in experiment [20] was “inactive” throughout. Besides, the caspase-3 activation in experiment [3] was 2.26% (inactive). Also, the molecule was classed as inactive in [5]. For the same molecule, the max response in experiment [19] was 7.13%.

As for `CCBr`, the Potency entry in [1], in [2], in experiment [4], in experiment [6], in [7] and in experiment [8] was “inactive” in each case. The Potency entry in [9], in [10], in experiment [11], in experiment [12], in experiment [13] and in experiment [14] was “inactive” throughout. For the same molecule, the Potency entry in experiment [15], in experiment [16], in experiment [17], in experiment [18] and in [20] was “inactive” throughout. Further, in experiment [3], the caspase-3 activation is -0.439% (inactive). The molecule was classed as inactive in [5]. Besides, in experiment [19], the max response is -3.72%.
